Source: PubChem (National Center for Advancing Translational Sciences (NCATS))
An excerpt weighted towards active compounds, which were near 2.8% of everything screened.
KDM5B inhibitor – KDM5B demethylase inhibition. AID 1347165. Q9UGL1. KDM5B demethylase, FDH-coupled NADH fluorescence (FDH is formaldehyde dehydrogenase). 220,000 tested, 2.6% active. Potency, µM (series often up to 57.7 µM), actives largely listed as inhibitors; active = well fitted inhibition curve with a large enough effect; inconclusive = small, poorly fitted or top-dose-only effect; inactive = no such curve, though single readings can be large or run the other way; also: potency is read from the fitted curve at half-maximal effect; 0% is about no effect; nearly all actives have a fitted effect of over 70% in size
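Measured: NADH fluorescence change, 30 min, RT. System: KDM5BΔAP 200 nM final, H3K4me3 peptide, α-KG, Fe(II), ascorbate, NAD⁺ plus FDH, pH 7.5 HEPES. Compounds: titrated, 10 min pre-incubation with enzyme.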
IP6K1 inhibitor – inhibitors of human IP6K1; activity change, % (series mostly up to about 58 µM); AID 1645851; Q92551; IP6K1 kinase, ADP-Glo luminescence, 2 h; stronger effect = lower value; 140,000 tested, 0.81% active; in the data active = activity change below about -25%; also: % is scaled to controls: 0 for no effect and ±100 for the full control effect
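ADP-Glo luminescence measures ADP made by human IP6K1 during a 2 h RT reaction with ATP/IP6 (mix at 1.3 mM/130 uM); top library doses 57.5 and 19.1 uM final.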
An asterisk follows results filed as active; i = inactive; u = inconclusive; x = not tested or not shown.

SMILES | KDM5B inhibitor | IP6K1 inhibitor
CC(=O)N1CCC(Nc2ncccc2-c2cc(-c3ccccc3)nc3c(C)noc23)CC1 | 20µM* | -16
CCc1c(C)sc2nc(NCc3ccco3)n3nc(-c4ccco4)nc3c12 | i | x
COC(=O)c1ccc(NC(=O)N2CCn3nnc(CCC(=O)N4CCCC4)c3C2)cc1 | i | 13
c1ccc(Oc2ccccc2-c2cc3c(cn2)CN(Cc2ccncc2)CCN3)cc1 | u | -18
Cc1cc2cc(-c3c(C)noc3C)nc(Nc3ccccc3)c2o1 | 40µM* | 3
COc1cc(-c2cc3c(nc2-c2ccccc2)nc(C(=O)NC2CCN(C)CC2)n3C)ccn1 | i | 15
Cc1ncccc1-c1nc2cc(C(=O)N(C)C)ccc2o1 | x | 11
COc1ccc(F)cc1-c1ccc(CN2CCCCC2C(=O)N2CCCN(C(C)=O)CC2)cc1 (configuration not stated) | x | -3
Cc1noc2c(-c3cccc(O)c3)cc(-c3cccs3)nc12 | 13µM* | -20
O=C1NCc2ccccc2CC12CCCN2Cc1ccc(O)cc1O (configuration not stated) | 89µM* | -1
O=C(NCc1cccc(F)c1)[C@@H]1CCCN1c1nccc(Nc2ccccc2Cl)n1 | x | 16
Cc1ccc(-c2cn3c(n2)CO[C@@H](CNC(=O)c2ccccc2)C3)cc1 | 32µM* | 15
O=C(NCCc1ccc(Cl)cc1)c1nc(-c2cccc(F)c2)c2cnccn12 | 28µM* | 0
O=S(=O)(NCCO)c1ccc(I)cc1 | i | x
NC(=O)[C@@H]1CN(C(=O)c2cccc3c2OC(F)(F)O3)[C@H]2c3ccccc3O[C@@H]12 | x | 0
Cc1cccc(C(=O)NCc2nnc3cc(-c4nc(C5CC5)no4)ccn23)c1 | i | 0
O=C1NC2(CCCN([S+](=O)([O-])c3cccc(C(F)(F)F)c3)C2)COc2ccccc21 (configuration not stated) | 35µM* | 11
COCCNc1ncc(-c2cccc(N)c2)c2c1OCC2 | u | 8
CNC(=O)c1cc(C)nc2onc(C3CCCN3C(=O)OC)c12 (configuration not stated) | x | -10
CCOc1ccccc1CNC(=O)c1noc(-c2ccc3c(c2)OCO3)n1 | 32µM* | 15
Cc1nn2c(=O)cc(COC(=O)c3ccc(C(C)(C)C)cc3)nc2s1 | i | 13
CCc1nc(CN2CC[C@@H](c3ccc4c(c3)OCO4)[C@H](O)C2)c(C)[nH]1 | 25µM* | -3
c1cc(CN2CCNc3cc(-c4ccsc4)ncc3C2)ccn1 | 35µM* | -16
CN(Cc1ccc2nsnc2c1)C(=O)c1ccc(CCC(C)(C)O)cc1 | u | 21
Cn1ncc2c(C(=O)NC3CCOCC3)cc(-c3ccc(F)cc3)nc21 | x | 2
SMILES | KDM5B inhibitor | IP6K1 inhibitor
O=C(CC1CCCCN(Cc2ccccc2)C1=O)Nc1ccccc1 (configuration not stated) | x | 5
COc1cccc(-c2nc(-c3nnn4c3COC(c3ccc(Cl)cc3)C4)no2)c1OC (configuration not stated) | 25µM* | 0
COCCNC(=O)[C@@H]1C[C@@H](c2ccc(F)cc2)N([S+](=O)([O-])c2cccnc2)C1 | 35µM* | -3
CCOc1nccn2c(-c3ccc(CNC(=O)c4ccnn4C)cc3)cnc12 | 40µM* | 4
N#C/C(=C\c1ccnc2ccccc12)c1nc2ccccc2s1 | i | x
O=C(c1ccccc1)N1CCCC2(C1)C(=NC1CCCCC1)NC(=O)N2c1cccnc1 (configuration not stated) | u | 13
CC1CCN(C(=O)C2CCN(C(=O)c3ccc4ccccc4n3)CC2)CC1 | i | x
CCN1CCN(CCNC(=O)c2cn3ccnc(-c4ccc(OC)cc4)c3n2)CC1 | 28µM* | 21
Cc1noc(C)c1CN1CCc2nc(C(=O)Nc3ccccc3)oc2CC1 | u | -3
CCn1ccnc1CNc1ccc(-c2nc(-c3ccccc3C)no2)cn1 | 28µM* | 9
O=C(COCC1CCCO1)N1CCc2onc(-c3ccc4c(c3)OCO4)c2C1 (configuration not stated) | 22µM* | 24
Cc1noc(C)c1-c1cc2cc(CN(C)C)oc2c(NCCOc2ccccc2)n1 | u | -18
O=C(/C=C/c1ccccc1)OC[C@H]1O[C@@H](OC(=O)c2cc(O)c(O)c(O)c2)[C@H](O)[C@@H](O)[C@@H]1O | x | -47*
CC(C)Cn1nc(C(=O)Nc2ccc(I)cc2)c2ccccc2c1=O | i | x
CCC(CC)C(=O)N1C[C@@H](CO)[C@@H]2Oc3ccc(Cl)cc3[C@@H]21 | x | 9
CCCCCCCCCCNC(=S)Nc1ccccc1 | i | x
COc1ccc(NC(=O)C2(C)CCc3cnc(N4CCOCC4)nc32)cn1 (configuration not stated) | 35µM* | 10
CNc1ccc(C)cc1C(=O)NC(C(=O)O)c1c(C)n[nH]c1C (configuration not stated) | 32µM* | -9
COC(=O)[C@@H]1Cc2c([nH]c3ccccc23)[C@H]2C[C@@H](NCc3cccs3)C[C@@H](c3ccc(F)cc3)N21 | u | -18
O=C(c1ccc(F)cc1)N1C[C@@H]2C[C@H](C1)c1ccc(NS(=O)(=O)c3cccc(F)c3)c(=O)n1C2 | u | 1
COc1ccc(F)cc1-c1cccc(C(=O)NCC(=O)N2CCOCC2)c1 | x | -8
Cc1nn(-c2ccccc2)c2c1C(C)N(C1CN(C(=O)C3CC3)C1)C2=O (configuration not stated) | x | 2
COc1cccc(C(=O)NC2CCN(c3nnc4ccccn34)CC2)c1 | 28µM* | 8
Cc1ccc(-n2c(=O)c3c4c(sc3n(CC(=O)Nc3cccc(Cl)c3)c2=O)CCCCC4)cc1C | i | 6
O=C(c1cccs1)N1CCCn2cc(-c3ccc4c(c3)OCO4)nc21 | u | -8
SMILES | KDM5B inhibitor | IP6K1 inhibitor
CCOc1ccc(-c2ccnc(NC[C@@H]3CCCO3)n2)cc1C(=O)O | 22µM* | -10
COc1ccc(OCC2(C)COc3ccc(C(=O)N(C)C)cc3N2)cc1 (configuration not stated) | i | -7
Cc1nc2ccc(C(=O)NC(C(=O)O)c3c(C)n[nH]c3C)cc2[nH]1 (configuration not stated) | i | 11
Cc1nc2nc(SCC(=O)NCc3ccccc3)nn2c(C)c1Cc1ccccc1Cl | u | 4
COC(=O)CNC(=O)c1nc(-c2ccc(Cl)cc2Cl)c2cnccn12 | 79µM* | -14
O=C(Nc1ccc(Oc2ccccc2)cc1)O[C@@H]1CO[C@H]2[C@@H]1OC[C@@H]2NS(=O)(=O)c1ccc2ccccc2c1 | 22µM* | 9
COc1cccc(-c2ccc3ncn(-c4ccc(F)cc4F)c(=O)c3n2)c1 | i | 4
CCCc1nc(SC)ncc1C(=O)Nc1ccc(Cl)cc1C | i | x
CC(C)CNC(=O)N1CCC(Nc2cccnc2)C1 (configuration not stated) | u | 7
O=C(NCc1cccnc1)C1CCN(C(=O)c2ccc(-c3cccs3)cc2)CC1 | x | -4
O=C(O)C1CN(c2nccc(N3CCC(O)CC3)n2)CCN1 (configuration not stated) | u | 3
CCn1nccc1C(=O)N1CCC(Nc2nccnc2OC)CC1 | 28µM* | 0
Cc1ccc(-c2ccnc(N3CCC(N(C)Cc4ccon4)CC3)n2)c(C)n1 | u | -16
O=[S+]([O-])(NC1CCN(c2ccnc3ccnn23)CC1)c1ccccc1 | x | 8
COc1ccc(C(=O)N2CC(N3C(=O)c4c(c(C)nn4-c4ccccc4)C3C3CC3)C2)cc1 (configuration not stated) | x | 6
